Compounds without any hit were thinned out: in the full panel of roughly 83,000, 20% have a hit.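 Cell lines were cultured in 96-well plates, exposed to a single compound concentration, and assessed for percent growth 48 hours later.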 The source made the active and inactive calls. How the source made its calls: active means growth percent below 10; inactive means the rest.

Experimental findings from PubChem BioAssay (NCI) are described below.

In the experiment the test system is MDA-MB-468 breast. The experiment is described as follows: NCI-60 one-dose screen, 48 h (100 = growth as untreated, 0 = no growth, -100 = all killed). Conditions: 10 µM unless noted.
With `N[C@@H](CCC(=O)CCl)C(=O)O`, the growth is 102% [20 µM] (inactive).
`C#C[C@]1(OC(=O)CCCCCC)CC[C@H]2[C@@H]3CCC4=CC(=O)CC[C@@H]4[C@H]3CC[C@@]21C`: the growth is 39.6% (inactive).
In the case of `CC1(C)N=C(N)N=C(N)N1c1ccc(CCC(=O)Nc2cccc(S(=O)(=O)F)c2)cc1`, the growth was 28% (inactive).
On to `O=C(CCCCCCC(=O)Nc1ccc(N(CCCl)CCCl)cc1)NO`, for which the growth is -64.2% (active).
As for `COP(=S)(N1CC1)N1CC1`, the figure is 110% (inactive).
`COC1=CC(=O)OC(CCc2ccc3c(c2)OCO3)C1` (stereo unspecified): the growth is 95.9% (inactive).
Turning to `COc1cc(/C=C/[N+](=O)[O-])cc(OC)c1`, the growth is -61.2% (active).
Consider `n1nc(-c2nonc2-c2nn[nH]n2)n[nH]1`, for which the growth is 101% (inactive).
For the compound `NC(=O)NC(=O)CI`, the growth was 83.7% (inactive).
Turning to `CC[C@H](C)[C@H](NC(=O)c1cnccn1)C(=O)N(C)[C@H](C[C@@H](OC(C)=O)c1nc(C(=O)N[C@@H](Cc2ccccc2)C[C@H](C)C(=O)OC)cs1)C(C)C`, the growth was 31.5% (inactive).
`O=[N+]([O-])/C=C\c1ccc2c(c1)OCO2`: the growth was 82% (inactive).
Consider `COC(=O)[C@@H](C)C[C@H](Cc1ccccc1)NC(=O)c1cccc([C@@H](C[C@H](C(C)C)N(C)C(=O)[C@@H](NC(=O)[C@H]2CCCCN2C)C2CC2)OC(C)=O)n1`, for which the growth was 35.3% (inactive).
Take `CCC(CC)CC1(C)CC2(C)CCOC2OO1` (stereo unspecified): the growth is 110% (inactive).
Take `Oc1cc(Cl)ccc1Oc1ccc(Cl)cc1Cl`: the growth was 7% (active).
The same measure for `COc1ccc(CN)cc1OC`: 114% (inactive); for `CNC(=O)Oc1ccc(N(C)C)cc1C(C)C`: 74.8% (inactive).
